Data taken from PubChem BioAssay AID1946 (Johns Hopkins Ion Channel Center, 2009).
The campaign covered roughly 2,400 compounds. About 180 (7.5%) were called active. The sample holds actives, similar compounds and a random draw of the others, so the mix is not that of the screen. Values without a mark were called inactive.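 The calls were made as follows: active = readout below zero, meaning a drop past 3 SD under the dofetilide-free negative control mean; inactive = the rest.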

Each compound was assayed against Potassium voltage-gated channel subfamily KQT member 2 (Rattus norvegicus) (UniProt O88943) (assay: KCNQ2 blockade in CHO cells – cell-based, FluxOR thallium flux, counter-screen for hERG block protector project, confirmation (AID 1946)). Conditions: FluxOR thallium flux fluorescence, at 10 µM, stronger effect = lower value, zero marks the 3-SD hit cutoff.
Sequence of Potassium voltage-gated channel subfamily KQT member 2 (Rattus norvegicus) (O88943 whole entry, looked up): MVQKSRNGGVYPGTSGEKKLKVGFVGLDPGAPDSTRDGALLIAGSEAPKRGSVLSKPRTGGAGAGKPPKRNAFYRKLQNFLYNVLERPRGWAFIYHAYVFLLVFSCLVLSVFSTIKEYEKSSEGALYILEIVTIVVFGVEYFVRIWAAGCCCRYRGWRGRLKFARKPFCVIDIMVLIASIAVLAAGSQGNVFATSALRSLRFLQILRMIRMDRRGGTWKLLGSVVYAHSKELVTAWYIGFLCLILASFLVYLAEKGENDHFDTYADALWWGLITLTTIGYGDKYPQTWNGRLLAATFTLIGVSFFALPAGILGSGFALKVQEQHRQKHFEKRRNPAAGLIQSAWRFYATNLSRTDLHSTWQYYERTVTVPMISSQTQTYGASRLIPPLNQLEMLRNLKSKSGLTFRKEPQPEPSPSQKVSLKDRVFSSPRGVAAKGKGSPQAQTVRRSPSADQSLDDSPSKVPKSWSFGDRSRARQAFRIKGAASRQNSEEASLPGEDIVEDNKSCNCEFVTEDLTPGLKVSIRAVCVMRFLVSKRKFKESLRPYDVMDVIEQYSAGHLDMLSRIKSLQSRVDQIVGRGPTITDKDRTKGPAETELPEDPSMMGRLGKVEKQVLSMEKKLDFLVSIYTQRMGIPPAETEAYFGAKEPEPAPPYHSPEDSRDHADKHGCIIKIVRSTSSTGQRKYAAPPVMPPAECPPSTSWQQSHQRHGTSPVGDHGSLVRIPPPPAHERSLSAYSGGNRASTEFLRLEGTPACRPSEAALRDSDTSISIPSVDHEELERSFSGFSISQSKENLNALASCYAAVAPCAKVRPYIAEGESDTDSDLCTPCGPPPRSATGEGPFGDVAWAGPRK

| SMILES | activity change vs negative control |
| --- | --- |
| Cc1nc2ccc(C(=O)O)cc2[nH]1 | 11.1% |
| C/C(=N\NC(N)=S)c1ccncc1 | 19.1% |
| Cc1ccc(N/C=C/C(=O)c2cccs2)cc1 | 5% |
| COc1ccccc1C(=O)NNC(=O)C(=O)Nc1ccc(C)c(Cl)c1 | 148% |
| Cc1nn(C)c(C(=O)NC(=S)Nc2ccc([N+](=O)[O-])cc2)c1Cl | 29.3% |
| CC1CCCCC1n1c(=S)[nH]c2ccccc2c1=O (configuration not stated) | 28% |
| COc1ccc(NC(=O)CSCC(=O)Oc2c(OC)cccc2OC)cc1 | -7.6% (active) |
| Nn1c(SCC(=O)Nc2ccccc2F)nnc1C1CCCCC1 | 10.9% |
| Cc1ccc(C(=O)Nc2nc(=O)n(C)s2)cc1 | 15.9% |
| Cc1ccc(-c2c(=O)n(O)c3ccccc3[n+]2[O-])cc1 | 88.6% |
| COc1ccc(NC(=O)CC23CC4CC(CC(C4)C2)C3)cn1 | 73.9% |
| Oc1c(Cl)cc(Cl)cc1C=Nc1ccc(Br)cc1 | 60.6% |
| Cc1cccc(C(=O)NNC(=S)NC(=O)c2ccccc2)c1 | 26.9% |
| C=CCOc1ccccc1/C=c1\sc2nc(=O)c(C)nn2c1=O | 6.3% |
| CC(C)C(=O)Nc1cccc(C(=O)Nc2ccccc2C(=O)O)c1 | 13.7% |
| COc1cccc(OC)c1OCCOCCN1CCN(C)CC1 | 6.8% |
| CCCOc1ccc(C(=O)NNC(=S)NC(=O)c2ccccc2)cc1 | -1.3% (active) |
| COc1ccc([N+](=O)[O-])cc1N(CC(=O)NCc1ccco1)S(C)(=O)=O | 9.4% |
| COC(=O)CNc1nc(Cl)nc(Nc2ccc(C)cc2)n1 | -0.4% (active) |
| CC12CCC(C(=O)NCc3ccc4c(c3)OCO4)(CC1=O)C2(C)C (configuration not stated) | 9.1% |
| O=C(NC(=S)Nc1ncc(Br)cc1Br)c1ccccc1 | 28.8% |
| S=c1nc[nH]c2c1sc1nc(N3CCOCC3)c3c(c12)CCCC3 | 74.9% |
| CCOC(=O)NC(=S)Nc1ccc(C(C)(C)C)cc1Br | 16.6% |
| CCOC(=O)/C(C)=N/NC(=O)c1ccc([N+](=O)[O-])cc1 | 40.5% |
| COc1ccc(Cn2c(O)cc(=O)[nH]c2=O)cc1 | 1.4% |
| CCN(CC)c1ccc(/C=c2\sc3nnc(-c4ccccc4Cl)n3c2=O)cc1 | -3.9% (active) |

| SMILES | activity change vs negative control |
| --- | --- |
| O=c1c2cc(Cl)ccc2nc(-c2ccccc2)n1O | 56.6% |
| Cc1c(-c2ccn[nH]2)cc(NC(=O)c2ccc(Cl)cc2)c(=O)n1N | -0.8% (active) |
| O=C1C(=O)N(CCN2CCOCC2)C(c2cccnc2)/C1=C(/O)c1ccc(Cl)cc1 (configuration not stated) | 6.1% |
| CCOc1cc(N2CCOCC2)c(OCC)cc1NC(=O)Cn1nc(C)c([N+](=O)[O-])c1C | 12.9% |
| Cc1ccccc1NC(=O)CN1C(=O)S/C(=C\c2ccc(-c3cccc(C(=O)O)c3C)o2)C1=O | -1% (active) |
| CCCOc1ccc(CN(CCC#N)C(=S)NC(=O)c2ccccc2)cc1 | 35.1% |
| O=c1c2ccccc2nc(-c2ccc(Cl)c(Cl)c2)n1O | 91.4% |
| Cc1ccc(C(=O)Nc2sc3c(c2C(=O)O)CCCCC3)o1 | -2.5% (active) |
| O=C(NC(=S)N1CCN(c2nc(-c3ccccc3)cs2)CC1)c1cncc(Br)c1 | 76.4% |
| Cc1ccc(-c2n[nH]c(=S)nc2-c2ccc(C)cc2)cc1 | 15.9% |
| CCN(CC)CCCN1C(=O)c2oc3ccccc3c(=O)c2C1c1cccs1 (configuration not stated) | 44.2% |
| COc1cccc(OCC(=O)NNC(=O)C(=O)Nc2ccc(OC)cc2OC)c1 | 43.2% |
| CC1c2nc3ccccc3n2C(CC(=O)NCCCN2CCOCC2)C(=O)N1Cc1ccccc1 (configuration not stated) | 12% |
| COc1ccc(C(=O)CC(=O)C(=O)Nc2ccc(C)cc2Cl)cc1 | 39.7% |
| CCOc1ccc2nc(/N=C/c3nc(-c4ccc(Br)cc4)oc3O)sc2c1 | 13.7% |
| COc1ccccc1Cn1c(=S)[nH]c2ccc(Br)cc2c1=O | 7.2% |
| O=S(=O)(NC(=S)NC1CCCCC1)c1ccc(Cl)cc1 | 34.4% |
| COc1ccc(C(=O)NCC(=O)OCn2nnc3ccccc3c2=O)cc1OC | 5.4% |
| O=C1CSC(=S)N1/N=C/c1cc(Br)ccc1O | 21.5% |
| O=C(COc1ccc(Br)cc1Br)NC(=S)N1CCCc2ccccc21 | -2.3% (active) |
| Fc1ccc(NC(=S)Nc2nccs2)cc1 | 16.4% |
| O=C(/C=C/Nc1ccc(F)cc1)c1ccco1 | 12.2% |
| CC(C)CN1C(=O)/C(=C/c2cccs2)NC1=S | 113% |
| COc1ccc(-n2c(=S)[nH]c3ccccc3c2=S)cc1 | 22.2% |
| O=C1CCN(S(=O)(=O)c2ccc(Cl)cc2)CCN1 | -0.2% (active) |
| OC(CNCCc1ccc(C(F)(F)F)cc1)COc1cccc2ccccc12 (configuration not stated) | -18.2% (active) |
